# Screens: PubChem, Fisher Drug Discovery Resource Center
# NPYLR7 agonist = activates Aedes aegypti NPYLR7 receptor; HEK293T NPYLR7/Galpha15, GCaMP6s calcium fluorescence; activation, % at 10 µM; actives 0.15% (n = 270,000); AID 1259423; in the data active = activation above about 40%;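 also: 0% = vehicle and 100% = reference agonist at the receptor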
# hcGAS inh = human cGAS inhibition; recombinant h-cGAS, ATP depletion, Kinase-Glo luminescence; inhibition, % at 12.5 µM; actives 0.081% (n = 290,000);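 also: 0% = vehicle reaction and 100% = reaction without DNA for no activity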
# mcGAS inh = mouse cGAS inhibition by luminescence; inhibition, % at 12.5 µM; recombinant cGAS, Kinase-Glo ATP depletion luminescence; actives 0.15% (n = 160,000); Q8C6L5;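 also: 0% = negative control wells and 100% = reference inhibitor with no enzyme activity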
# Target sequence (Q8C6L5 whole entry, looked up): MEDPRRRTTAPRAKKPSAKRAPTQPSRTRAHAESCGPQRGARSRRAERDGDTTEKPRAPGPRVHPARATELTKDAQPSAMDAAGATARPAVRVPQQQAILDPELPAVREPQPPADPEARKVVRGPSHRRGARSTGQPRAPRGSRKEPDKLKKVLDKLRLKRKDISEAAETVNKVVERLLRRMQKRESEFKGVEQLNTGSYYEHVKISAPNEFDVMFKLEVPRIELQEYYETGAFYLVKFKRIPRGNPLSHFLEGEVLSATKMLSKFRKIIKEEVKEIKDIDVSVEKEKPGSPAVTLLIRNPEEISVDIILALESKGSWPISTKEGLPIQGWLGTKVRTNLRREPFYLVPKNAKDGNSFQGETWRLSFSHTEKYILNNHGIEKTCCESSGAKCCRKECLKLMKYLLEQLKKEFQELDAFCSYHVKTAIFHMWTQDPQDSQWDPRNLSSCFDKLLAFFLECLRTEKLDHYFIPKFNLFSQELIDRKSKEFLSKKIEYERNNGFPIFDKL
# Active calls of the source: *; . = no result shown; ! = a repeat was not active. Hits are enriched below; roughly 0.28% of the tested compounds scored in any of these assays. Rule as the data show it, unless noted: active = inhibition above about 40%; inactive = the rest.
SMILES,NPYLR7 agonist,hcGAS inh,mcGAS inh
COc1ccc(Nc2ncc(-c3cccc(OC(F)(F)F)c3)n3ccnc23)cc1,-4,-3,-4
Cc1cc(Br)cc2c1=NC(=O)C=2c1sc(=S)[nH]c1O,-2,5,94*
COc1cc2oc(=O)cc(C)c2c(OC)c1OC(C)=O,-1,2,.
COc1ccc(-c2n[nH]c(=S)n2N=Cc2ccc(OC)c(Br)c2)cc1,5,-5,-5
Nc1nc(-c2ccncc2)cs1,8,4,.
CCn1c(O)c(C=Nc2c(C#N)c(C)c(C)n2C2CCCCC2)c(=O)n(CC)c1=S,69*,-24,-9
Cc1ccc(NC(=O)CSc2nnc(-c3cccs3)o2)c(F)c1,10,-3,.
COCCCN1COc2ccc3c(c2C1)O/C(=C\c1cc(OC)c(OC)c(OC)c1)C3=O,61*,-8,-10
COc1nc(-c2cccc(C(F)(F)F)c2)n(-c2ccc(NC(=O)c3cccc(F)c3)cc2)n1,13,-14,-6
c1cnc(-c2cc(NC3CCNCC3)nc3[nH]ccc23)nc1,30,46*,-3
CN(Cc1ccccc1)c1nc(CCN)nc2ccccc12,-2,47*,-8
CCCCc1nn2c(N)c(C=C3C=CC(=O)C(OCC)=C3)c(=O)nc2s1,39,-2,.
Clc1cc2c(c(CSc3nnnn3-c3ccccc3)c1)OCOC2,6,72*,-2
CSc1ccc2c(C)cc(NCCNC(C)=O)nc2c1,-1,-7,.
CCCCSc1nnc2c(n1)OC(C1CC=C(C)CC1C)Nc1ccccc1-2 (configuration not stated),-6,5,1
CCC(C)N(CC#Cc1ccccc1)Cc1cc2ccc(F)cc2[nH]c1=O (configuration not stated),0,-5,-9
Cc1cccc(N2C(=O)CS/C2=N/NC(=O)c2ccc(Br)cc2)c1C,0,-10,.
COc1ccc(CN2CCN(Cc3cccn3-c3ncccn3)CC2CCO)c(F)c1 (configuration not stated),-5,1,.
O=C1OC(c2ccc(Cl)c([N+](=O)[O-])c2)=N/C1=C\c1cc2cc3c4c(c2oc1=O)CCCN4CCC3,123*,-7,-5
Cc1c(Cl)cccc1N=Nc1c(-c2ccccc2)[nH]n(-c2nc(-c3ccccc3)cs2)c1=O,-3,53*,20
Cc1ccc(S(=O)(=O)Nc2cc(Sc3ncn[nH]3)c(O)c3ccccc23)c(C)c1,-6,-8,40*
O=C(O)CN1C(=O)/C(=C/c2cc(Br)c(O)c(Br)c2)SC1=S,251*,3,7
CC(C)OC(=O)C(C(=O)C(F)(F)F)c1cc(NS(=O)(=O)c2ccc(Cl)cc2)ccc1O (configuration not stated),44*,-7,.
Cc1ccc(C(=O)NN2C(=O)C3C4C=CC(C5CC45)C3C2=O)cc1 (configuration not stated),9,-6,-7
CCC(CC)C(=O)Nc1c(C)n(C)n(-c2ccccc2)c1=O,-1,-5,-5
SMILES,NPYLR7 agonist,hcGAS inh,mcGAS inh
c1ccc(Cn2nnc3c(N4CCNCC4)ncnc32)cc1,1,-4,.
O=S1(=O)CCC(=NNc2cc(C(F)(F)F)ccc2Cl)c2cc(F)ccc21,2,-13,.
S=c1[nH]nc(-c2cccs2)o1,-2,2,.
CCOC(=O)N1CCN(C(c2cccc(C)c2)C2Sc3nc(C)nn3C2=O)CC1 (configuration not stated),-9,0,-3
CCc1nnc(NC(=O)c2cc(C)no2)s1,12,16,46*
CCOc1ccc(C2=NC(=Cc3cc(OC)c4c(c3)OCCO4)C(=O)O2)cc1OCC,2,-6,.
O=C1NC(=S)SC1=Cc1c(F)cccc1F,-10,42*,.
CCC(C(=O)N1CCN(c2nc(C(C)C)nc3sc4c(c23)CCCCC4)CC1)c1ccccc1 (configuration not stated),-2,6,1
COc1cc(OC)cc(C(=O)N2CCSC23CCN(C(=O)Cc2ccccc2)CC3)c1,-4,-6,-5
O=C(NCC(F)(F)F)c1ccc2c(c1)ncn2-c1ccccc1,2,-2,.
CCN=C(C)Cc1nsc(Nc2ccc(Cl)cc2)n1,-1,1,.
Cc1cc(O)c(CN2CCCCC2)c2c1C(=O)/C(=C/c1cc3ccccc3o1)O2,50*,-4,-5
O=c1oc2c(O)c(O)cc3c(=O)oc4c(O)c(O)cc1c4c23,-10,43*,.
N#C/C(=C\c1ccc(O)c(O)c1)C(=O)NCCCc1ccccc1,120*,9,1
CCOC(=O)CN(C)c1c([N+](=O)[O-])c(=O)n(C)c(=O)n1C,27,-2,.
O=c1c2cccc(F)c2ncn1CC1CCCCO1 (configuration not stated),21,-8,-8
O=C1c2c(O)ccc(O)c2C(=O)c2c(NCCNCCO)ccc(NCCNCCO)c21,-5,42*!,76*
COc1cc(NC(=O)c2nccnc2-c2nc3ccccc3s2)cc(OC)c1,1,0,-7
COC(=O)C1=C(C)NC2=C(C(=O)CCC2)C1c1ccc(OC)c(O)c1 (configuration not stated),-1,-7,-6
CC(N)C(=O)Nc1nnc(-c2ccccc2)s1 (configuration not stated),-7,-6,-5
CCOC(=O)c1ccc2c(c1)nc(SCc1cc(Cl)ccc1F)n2CCOC,4,-9,-8
Cc1ccc(CN(Cc2ccccc2)Cc2nc(C(=O)NCc3ccncc3)co2)cc1,23,-8,-7
CCOC(=O)C1CCCN(CC(=O)N2N=C(c3ccccc3Cl)CC2c2ccc3c(c2)OCO3)C1 (configuration not stated),-2,-4,-4
CCNc1ccc(OC)nc1,55*,0,.
CCN(CCOc1ccccc1C)C(=O)CC1CNCCO1 (configuration not stated),0,-3,-10
SMILES,NPYLR7 agonist,hcGAS inh,mcGAS inh
O=C(O)CN1C(=O)C(=C2C(=O)N(CC(=O)O)c3ccccc32)SC1=S,1,-8,-1
CC(C)C(=O)Nc1sc2c(c1-c1nc3ccccc3s1)CCN(C(C)C)C2,66*,78*,90*
Cc1cccc(C2=NOCC(=O)N2Cc2ccc(F)cc2)c1,6,-2,.
C=C(Cl)CN1C(=O)NC(CC)(c2ccccc2)C1=O (configuration not stated),-3,3,.
Cc1cc(C(=O)NC(c2ccccc2)c2ccccc2)n2nc(C(C)(C)C)cc2n1,21,-3,59*
COc1cccc(-n2nnc3c(N4CCN(C(=O)C56CC7CC(CC(C7)C5)C6)CC4)ncnc32)c1,-9,-6,-5
Cc1ccnc(SCc2cc(=O)c(OC(=O)Cc3ccc(F)cc3)co2)n1,-16,5,40*
CCCn1c(=O)c(C(=O)NCC2CCCO2)nn(-c2ccc(Cl)cc2)c1=O (configuration not stated),-1,-4,-4
Cc1ccc(N=Cc2nc(-c3ccccc3Br)oc2O)cc1,-3,-5,.
CCNC(=O)NC1CC(=O)N(CC(C)(C)C)C1 (configuration not stated),3,-12,.
